From ChEMBL document CHEMBL4513146, “CO-ADD screening of Karazin Kharkiv National University (Ukraine) compounds” come the findings set out here.

In general, Inhibition refers to the change of the read-out against control, counted positive when it falls.

Molecules are shown by their SMILES. Results with a measured potency or affinity are listed apart.

In one test the test system is Staphylococcus aureus. The following applies: Concentration 32 ug.mL-1;; ASSAY_TEST Inhibition of Bacterial Growth; detection method Absorption (OD600); MEDIA CAMHB; plate type 384well; NBS; CORNING #3640; time 18 hr.
The next test concerns Escherichia coli. To be noted: Concentration 32 ug.mL-1;; ASSAY_TEST Inhibition of Bacterial Growth; detection method Absorption (OD600); MEDIA CAMHB; plate type 384well; NBS; CORNING #3640; time 18 hr.

As for `COc1ccc(N(Cc2cccc(F)c2)S(=O)(=O)c2ccc3nncn3c2)cc1`, the results for the Inhibition in the test on Staphylococcus aureus and in the test with Escherichia coli were -9.11% and 1.35%, respectively.

Regarding `CC(C)c1nnc2c(SCC(=O)Nc3ccc(Br)cc3F)nc3ccccc3n12`, the Inhibition in the test on Staphylococcus aureus is listed as 6.04%; in the test with Escherichia coli it was -1.36%.

For `COc1ccc(NC(=O)Cn2nc3c(Oc4cccc(OC)c4)nccn3c2=O)cc1`, the Inhibition in the test on Staphylococcus aureus is listed as 14.33%; in the test with Escherichia coli, -3.37%.

With `Cc1cc(C)cc(NC(=O)Cn2nc3n(C)c(=O)c4c(c(-c5ccccc5)cn4C)n3c2=O)c1`, the Inhibition in the test on Staphylococcus aureus is 7.23%; in the test with Escherichia coli, 1.88%.

As for `CCc1nnc2c(SCC(=O)Nc3ccc(C(C)=O)cc3)nc3ccccc3n12`, the Inhibition in the test on Staphylococcus aureus turned out to be 4.71%; with Escherichia coli it was 4.62%.

On to `Cc1ccc(-n2ccn3c(=O)n(Cc4ccccc4Cl)nc3c2=O)cc1C`, for which the Inhibition is 0.51% in the test with Staphylococcus aureus and -7.32% with Escherichia coli.

On to `CC(C)Sc1ccc2nn(CC(=O)Nc3ccccc3F)c(=O)n2n1`, for which the Inhibition with Staphylococcus aureus was -5.65%; in the test on Escherichia coli it was 3.66%.

Take `O=C(Cn1nc2c(Oc3ccccc3)nccn2c1=O)Nc1ccc(F)cc1Cl`: the Inhibition in the test with Staphylococcus aureus is recorded as 2.27%; with Escherichia coli, -4.59%.

`COc1ccc(NC(=O)c2ccc3nn(CC(=O)Nc4cccc(SC)c4)c(=O)n3c2)cc1`: the Inhibition was -4.7% with Staphylococcus aureus and -9.26% in the test with Escherichia coli.

Regarding `CC(=O)c1ccc(NC(=O)Cn2c(=O)c3nnc(C(C)C)n3c3ccccc32)cc1`, the Inhibition with Staphylococcus aureus is listed as 5.44%; in the test on Escherichia coli it was -3.86%.

In the case of `COc1ccc(C(=O)CSc2nnc3c(=O)n(-c4ccccc4)ccn23)cc1OC`, the Inhibition with Staphylococcus aureus is reported as -10.93%; with Escherichia coli it was -14.26%.

Turning to `Cc1ccccc1Oc1nc2ccccc2n2c(=O)n(CC(=O)Nc3cccc(C(F)(F)F)c3)nc12`, the Inhibition in the test with Staphylococcus aureus was 7.78%; in the test with Escherichia coli, 2.27%.

As to `CC(C)NC(=O)CCn1c(=O)c2ccccc2n2c(=O)n(CC#N)nc12`, the Inhibition in the test with Staphylococcus aureus was -1.98%; with Escherichia coli, 0.48%.

In the case of `CCOC(=O)C1CCCN(C(=O)Cn2nc3n(CC(C)C)c(=O)c4sccc4n3c2=O)C1` (configuration not stated), the Inhibition in the test on Staphylococcus aureus is listed as -2.49%; with Escherichia coli it was -6.05%.

Consider `Cc1nnc2c(=O)n(CC(=O)Nc3ccccc3Br)c3ccccc3n12`, for which the Inhibition stood at 16.36% in the test on Staphylococcus aureus and 5.04% with Escherichia coli.

As for `CCCn1c(=O)c2sccc2n2c(=O)n(CC(=O)c3ccc(OC)c(OC)c3)nc12`, the results for the Inhibition in the test on Staphylococcus aureus and in the test on Escherichia coli were 7.14% and -1.62%, respectively.

In the case of `CCOC(=O)c1ccc(NC(=O)Cn2nc3ccc(-c4ccc(Cl)cc4)nn3c2=O)cc1`, the Inhibition was 7.47% with Staphylococcus aureus and -1.44% with Escherichia coli.

As for `CCCCn1c(=O)c2sccc2n2c(SCc3cccc(C(F)(F)F)c3)nnc12`, the values for the Inhibition in the test on Staphylococcus aureus and in the test on Escherichia coli were -1.51% and -8.66%, respectively.

Consider `Cc1ccc(-c2ccc3nn(Cc4cccc(Cl)c4)c(=O)n3n2)cc1C`, for which the Inhibition is 8.16% with Staphylococcus aureus and -3.9% in the test with Escherichia coli.

Consider `CSc1ccc(CNC(=O)Cn2nc3c(N4CCN(c5ccccc5)CC4)nccn3c2=O)cc1`, for which the results for the Inhibition in the test with Staphylococcus aureus and in the test on Escherichia coli were 15.59% and 0.69%, respectively.

Regarding `O=C(Cn1nc2nc(Nc3ccc(F)cc3)ccn2c1=O)N1CCCC1`, the Inhibition with Staphylococcus aureus is given as -4.71%; in the test with Escherichia coli it was -12.03%.

In the case of `O=c1n(Cc2cc(F)cc(F)c2)nc2ccc(-c3ccccc3)nn12`, the Inhibition with Staphylococcus aureus was 8.62%; with Escherichia coli, -1.58%.

On to `Cc1ccc(-c2cc3c4nn(CC(=O)NCc5ccccc5Cl)c(=O)n4ccn3n2)cc1C`, for which the Inhibition with Staphylococcus aureus is recorded as 0.72%; with Escherichia coli, 0.46%.

For the molecule `Cc1cccc(C)c1NC(=O)Cn1nc2n(C)c(=O)c3c(c(-c4ccccc4)cn3C)n2c1=O`, the values for the Inhibition in the test with Staphylococcus aureus and with Escherichia coli were 8.81% and 0.54%, respectively.

For the molecule `Cc1ccc(-c2cc3c4nn(CC(=O)Nc5cccc(C)c5C)c(=O)n4ccn3n2)cc1C`, the values for the Inhibition with Staphylococcus aureus and in the test on Escherichia coli were 13.1% and -0.36%, respectively.

Regarding `Cc1ccc(Cl)cc1NC(=O)CSc1nc2ccccc2n2c(C)nnc12`, the Inhibition is -8.21% in the test on Staphylococcus aureus and -3.62% in the test with Escherichia coli.

For `CC(C)Cn1c(=O)c2sccc2n2c(=O)n(CC(=O)N3CCC(Cc4ccccc4)CC3)nc12`, the Inhibition with Staphylococcus aureus was -13.33%; in the test with Escherichia coli it was -14.95%.

Regarding `Cc1cc(C)c(NC(=O)Cn2nc3c(SC4CCCCC4)nccn3c2=O)c(C)c1`, the Inhibition is 12.7% with Staphylococcus aureus and -1.77% in the test with Escherichia coli.

Turning to `CC(C)CCn1c(=O)c2sccc2n2c(=O)n(CC(=O)N3CCC(Cc4ccccc4)CC3)nc12`, the Inhibition was -19.02% with Staphylococcus aureus and -15.19% with Escherichia coli.

Turning to `COc1cccc(NC(=O)Cn2nc3c(Oc4cccc(OC)c4)nccn3c2=O)c1`, the Inhibition in the test on Staphylococcus aureus is reported as -17.16%; in the test on Escherichia coli it was 2.27%.

As for `Cc1cccc(C)c1NC(=O)Cn1nc2c(Sc3ccccc3)nccn2c1=O`, the Inhibition in the test with Staphylococcus aureus is reported as -0.19%; with Escherichia coli, -13.17%.

As for `CCc1ccc(N(Cc2cccc(F)c2)S(=O)(=O)c2cccn3c(CC)nnc23)cc1`, the Inhibition is 13.65% in the test with Staphylococcus aureus and -0.18% in the test on Escherichia coli.

With `CCOC(=O)c1ccc(NC(=O)CSc2nnc3c4cc(-c5ccc(OC)cc5)nn4ccn23)cc1`, the Inhibition with Staphylococcus aureus stood at 10.14%; with Escherichia coli, 2.37%.

As for `O=S(=O)(c1ccc2nncn2c1)N(Cc1ccccc1F)c1ccc2c(c1)OCCO2`, the Inhibition in the test on Staphylococcus aureus is given as 5.05%; in the test on Escherichia coli, -6.13%.

Turning to `CCCc1nnc2c(=O)n(CC(=O)Nc3ccc(NC(C)=O)cc3)c3ccccc3n12`, the Inhibition in the test on Staphylococcus aureus is recorded as 9.51%; in the test with Escherichia coli, -0.84%.

On to `O=c1n(Cc2cccc(Cl)c2)nc2ccc(-c3ccccc3)nn12`, for which the Inhibition with Staphylococcus aureus was found to be 13.35%; in the test with Escherichia coli it was 0.79%.
